# Measurements taken from PubChem BioAssay AID2540 (Sanford-Burnham Center for Chemical Genomics, 2010).
# Among all 330,000 compounds or so, about 4,100 (1.2%) were called active. The sample holds actives, similar compounds and a random draw of the others, so the mix is not that of the screen. Unmarked numbers belong to inactive results. Rule as the data show it: active = inhibition above about 50%; inactive = the rest.
# Molecular target: Sentrin-specific protease 8 (Homo sapiens) (UniProt Q96LD8)
# Sequence (Q96LD8 whole entry, looked up): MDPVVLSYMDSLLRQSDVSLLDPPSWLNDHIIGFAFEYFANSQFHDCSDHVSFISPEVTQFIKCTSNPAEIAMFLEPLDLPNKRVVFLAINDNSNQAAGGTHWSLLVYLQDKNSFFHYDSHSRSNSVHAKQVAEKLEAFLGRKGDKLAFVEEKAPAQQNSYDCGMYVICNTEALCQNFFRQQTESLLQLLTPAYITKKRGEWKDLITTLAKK
# Experiment: blockers of human SENP8 peptidase activity – biochemical, luminescence, primary screen (AID 2540)
# Conditions: purified SENP8, Z-RLRGG-aminoluciferin cleavage, at 10 µM, hits give high values
row,SMILES,inhibition
1,CC(=O)c1ccc(S(=O)(=O)NC2CC(=O)N(c3ccc4c(c3)OCCO4)C2)cc1 (stereo unspecified),-4.2%
2,COc1ccc(OC)c(S(=O)(=O)NCCC(C)C)c1,0.429%
3,CCc1cc(CNC(=O)CC2C(=O)NCCN2CC2CCCCC2)on1 (stereo unspecified),-2.78%
4,CNS(=O)(=O)c1cccc(C(=O)OCC(=O)N2c3ccccc3NC(=O)C2(C)C)c1,-16.6%
5,O=C(Nc1ccc2oc(-c3ccc4ccccc4c3)nc2c1)c1cccs1,5.01%
6,COC(=O)[C@@H](NC(=O)NCc1cccc(OC)c1)C(C)C,0.612%
7,COc1cccc2sc(Nc3nc(C)c(C(C)=O)s3)nc12,66.7% (active)
8,CCCCCc1ccc(-c2cn(Cc3ccc4ccccc4c3)nn2)cc1,-9.63%
9,COc1cccc(C(=O)c2cc3ccc(O)cc3oc2=O)c1,96.9% (active)
10,CC(C)CCNC(=O)c1ccc2c(Cl)c3c(nc2c1)CCC3,81.1% (active)
11,COC(=O)c1ccc(NCC(=O)c2ccccc2)cc1,92.3% (active)
12,CS(=O)(=O)Nc1cccc(-c2cn3ccccc3n2)c1,-1.75%
13,C/C(=N\NC(=O)c1ccc(C)cc1)C1C(=O)c2ccccc2C1=O,86.8% (active)
14,O=C(Nc1ccc(N2CCCC2=O)cc1)c1cncc(Br)c1,-0.181%
15,CCOC(=O)c1cc2cc3ccccc3cc2oc1=O,-4.84%
16,CCCc1cc(C(=O)Nc2ccc(C(=O)OC)cc2)cs1,-3.33%
17,c1ccc(-n2nc3ccccc3n2)cc1,-19.2%
18,CC(=O)Nc1ccc(/C=C/C(=O)c2ccccc2)cc1,-16.7%
19,Cn1ncc(Br)c1C(=O)NCc1cccs1,-2.84%
20,COC(=O)c1ccc(/C=C/c2c(-c3ccc(OC)cc3)sc3ccccc23)cc1,-2.53%
21,O=C(COC(=O)c1ccccn1)NNC(=O)c1ccc(Br)cc1,0.814%
22,O=C(CN1CCN(c2ccc(Cl)cc2)CC1)NCc1cccs1,-8.2%
23,CSc1ccc(/C=N/NC(=O)c2cccc(Cl)c2)cc1,89.4% (active)
24,CC(=O)NCCC(=O)Nc1nc(-c2ccc3c(c2)OCCO3)cs1,-10.2%
25,O=C(COc1ccccc1Cl)Nc1ccc(C(=O)c2ccc(C(=O)O)cc2)cc1,2.39%
26,Cc1[nH]n(-c2ccc([N+](=O)[O-])cc2)c(=O)c1C=NCCN1CCN(C(=O)c2ccccc2F)CC1,64.8% (active)

row,SMILES,inhibition
1,Nc1nc(NCc2ccccc2)n(-c2ccccc2)n1,4.17%
2,O=C(CSC(=S)N1CCOCC1)c1cc(Br)cc(Br)c1O,-4.17%
3,O=C(c1ccc(CSc2ccccc2)cc1)N1CCCCCC1,64.4% (active)
4,COc1ccc(N(CC(=O)NC2CCCC2)C(=O)CS(=O)CC(=O)Nc2ccc3c(c2)OCO3)cc1 (stereo unspecified),-16.6%
5,CCCCCN(C(=O)CCC(=O)OCCOc1ccc(OC)cc1)c1c(N)n(CCCC)c(=O)[nH]c1=O,6.98%
6,CCC(C)(C)c1ccc(Oc2ccc(NC(=O)COC(=O)C3=COCCO3)cc2)cc1,-2.31%
7,Brc1ccc(-c2nnc(-c3ccccc3)o2)o1,35.5%
8,COC(=O)C1=CN(c2ccc(F)c(F)c2)C=C(C(=O)OC)C1c1ccc([N+](=O)[O-])cc1,-9.67%
9,COc1ccc(F)cc1C(=O)C1CCCN(C(=O)CCc2ccccn2)C1 (stereo unspecified),29.7%
10,CC(=O)N(C1=C(Cl)C(=O)c2ccccc2C1=O)c1ccc(C(=O)O)cc1,61.8% (active)
11,CCC(C)c1ccc(NC(=S)N2CCCC2)cc1 (stereo unspecified),-3.49%
12,Cc1ccccc1NCC(=O)N/N=C\c1ccc([N+](=O)[O-])s1,33%
13,O=C(Nc1ccccc1C(=O)N1CCOCC1)c1ccc(CSc2ccccc2)cc1,-3.32%
14,O=C(OCC(=O)N1CCN(c2ccccc2)CC1)c1ccc([N+](=O)[O-])s1,58.1% (active)
15,CC(=O)c1cnc(SCC(=O)O)nc1C,6.9%
16,O=C(COC(=O)c1ccncc1)c1ccccc1,-23.2%
17,CN1CCN(c2ccc(NC(=O)c3ccc4c(c3)OCCO4)cc2Cl)CC1,3.49%
18,CC(C)N(C(=O)Cn1cc(S(=O)(=O)CC(=O)N2CCOCC2)c2ccccc21)C(C)C,-2.24%
19,CN(C(=O)c1cc2c(=O)n3ccccc3nc2s1)C1CCCCC1,-2.55%
20,Cc1ccnc(N2C(=O)c3ccc([N+](=O)[O-])cc3C2=O)c1,6.9%
21,Cc1ccc2nc(N3CCN(C(=O)c4ccco4)CC3)sc2c1,-13.8%
22,O=C(Nc1ccccc1)OCc1cn(-c2ccc(Cl)cc2)nn1,-2.31%
23,CC(=O)NNc1cc(=O)c2c(=O)n(C)c(=O)n(C)c2[nH]1,5.83%
24,Nc1[nH]c(=S)nc2nc(-c3ccccc3)c(-c3ccccc3)nc12,-9.6%
25,Cc1nc2ccc(C(=O)N/N=C/c3ccc(O)cc3)cc2[nH]1,-3.65%
26,CN(CCO)c1ccc(/C=N/Nc2nncc3ccccc23)cc1,94.9% (active)

row,SMILES,inhibition
1,Cn1cccc1Cc1nnc(SCC(=O)NCc2ccc3c(c2)OCO3)n1CCc1ccccc1,2.69%
2,COc1ccc(/C=C2\SC(=S)N(CC(=O)NNC(=O)c3ccncc3)C2=O)cc1,-3.25%
3,COc1ccc(C2=NOC(COC(=O)c3ccc4ccccc4n3)C2)cc1 (stereo unspecified),-6.73%
4,C=CCNC(=S)N1CCN(CCN=Cc2c(C)[nH]n(-c3ccc([N+](=O)[O-])cc3)c2=O)CC1,61.4% (active)
5,COc1cccc(C(=O)Nc2nc3ccc(S(C)(=O)=O)cc3s2)c1,82.5% (active)
6,CC(=O)N1CC(C)c2scc(C)[n+]2-c2ccccc21 (stereo unspecified),0.506%
7,N=c1oc2ccccc2cc1C(=O)NCc1ccccc1,-17.9%
8,O=C(COC(=O)c1ccccn1)NNC(=O)c1ccc([N+](=O)[O-])cc1,-16.2%
9,O=C(Nc1sc2c(c1C(=O)O)CCC2)c1ccccc1F,86.7% (active)
10,NC(=O)c1ccc(Nc2ccc3nonc3c2[N+](=O)[O-])cc1,2.67%
11,COc1ccc([N+](=O)[O-])cc1-c1nc2ccccc2nc1-c1ccccc1,12.3%
12,O=C(Nc1cccc2ccccc12)c1onc2c1CCCC2,71.5% (active)
13,CCCCOc1ccc(-c2nnc(-c3ccco3)o2)cc1,64.8% (active)
14,CCOc1ccc(S(=O)(=O)N2CCC(C(=O)NCC(=O)Nc3cccc(Cl)c3C)CC2)cc1,3.22%
15,CCCC(=O)Nc1cccc(NC(=S)NC(=O)C(C)Oc2ccc(Cl)cc2Cl)c1 (stereo unspecified),-4.44%
16,O=C(COC(=O)c1ccc(O)cc1O)NNC(=O)c1cccs1,-4.38%
17,CC1(c2ccc3ccccc3c2)NC(=O)NC1=O (stereo unspecified),-0.811%
18,CCOC(=O)C1CCCN(C(=O)COc2ccc(N(C)S(=O)(=O)c3ccc(C)cc3)cc2)C1 (stereo unspecified),-0.395%
19,COc1cccc(C(=O)NNC(=O)c2cccc(F)c2)c1,-1.03%
20,COc1cc(NC(=O)COC(=O)c2ccc([N+](=O)[O-])s2)cc(OC)c1OC,63.8% (active)
21,O=S1(=O)CC/C(=N\Nc2ccc(F)cc2)c2ccsc21,-11.5%
22,Nc1ncc(-c2cc3ccccc3oc2=O)s1,84% (active)
23,CCOC(=O)C1CCN(S(=O)(=O)c2ccc3c(c2)N(C(C)=O)CCO3)CC1,-1.03%
24,Cc1nc2nc(CSc3nc4ccccc4s3)cc(=O)n2[nH]1,-14.3%
25,O=C(CN1CCN(c2ccccc2F)CC1)c1ccc2c(c1)OCO2,-9.99%
26,COc1ccc(C(=O)Nc2nc(-c3ccc(S(=O)(=O)N4CCOCC4)cc3)cs2)cc1,-0.876%

row,SMILES,inhibition
1,O=C(Nc1ccccc1C(=O)O)c1ccc(N2C(=O)C3CC=CCC3C2=O)cc1 (stereo unspecified),21.2%
2,COc1ccc(C(=O)Nc2cc(C)ccc2NC(=O)COc2ccccc2)cc1,-2.67%
3,O=C(Nc1ccc(O)cc1)c1ccc(NC(=O)c2ccco2)cc1,-13.6%
4,O=C(CCc1nc2ccccc2c(=O)[nH]1)OCC(=O)c1cccc(Cl)c1,-5.04%
5,COc1ccc(CNC(=O)COC(=O)c2c(C)nn(-c3ccccc3)c2C)cc1OC,-2.1%
6,CC(NC(=O)Nc1ccccc1)C(c1cccs1)N1CCN(c2ccccc2)CC1 (stereo unspecified),-7.79%
7,COc1cccc(NC(=O)c2ccc3c(SCC(=O)O)c4c(nc3c2)CCCC4)c1,-3.32%
8,Clc1ccc(-c2cc(C3CCNCC3)[nH]n2)c(Cl)c1,0.621%
9,COc1ccc(CNC(=O)Cc2ccc(-c3ccccc3)cc2)cc1OC,-1.75%
10,CCn1c(CC(=O)Nc2ccccc2)nnc1SCC(=O)N1CCOCC1,3.84%
11,CSc1nnc2ccc(-c3ccc(C)cc3)nn12,-14.2%
12,Cc1ccc(Nc2ncnc3c2cnn3C)c(C)c1,0.699%
13,COc1cccc(C(=O)NC(=O)Nc2nc(C)cc(C(F)(F)F)n2)c1,-10.3%
14,Cc1ccc(/C=C2/SC(=S)N(CCC(=O)NCCCN3CCOCC3)C2=O)cc1,-1.52%
15,Cc1csc(SCC(=O)Nc2sccc2C#N)n1,92.7% (active)
16,COc1ccc(C(=O)Nc2ccccc2C(=O)N/N=C/c2ccc(O)c(OC)c2)cc1,96.1% (active)
17,O=C(COC(=O)c1ccncc1)Nc1ccc2c(c1)OCO2,8.05%
18,O=C(COC(=O)c1cnc(Cl)c(Cl)c1)NCc1ccco1,-1.98%
19,N#C/C(=C\c1cccnc1)C(=O)Nc1ccc(SC(F)F)cc1,7.81%
20,CCOc1ccccc1C1CC(c2ccc(Cl)cc2)Nc2nc(N)nn21 (stereo unspecified),0.924%
21,N/C(=N\OC(=O)CC1CCCCC1)c1ccccc1,18.2%
22,Cc1sc(NC(=S)NC(=O)c2cccs2)nc1-c1ccc(CC(C)C)cc1,13.2%
23,Cc1ccn2cc(C(=O)NC3CCN(Cc4ccccc4)CC3)nc2c1,3.06%
